PubChem BioAssay
Results filed as inconclusive are left out. The source made the active and inactive calls.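 Rule for the calls, unless noted: active = viability at or below 27.92% in each of two runs, the all-compound median minus 4 SD; inconclusive = no clear call, values can overlap the other calls; inactive = the rest.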

Tests used:
[1] = molecular target: Pantothenate synthetase (Mycobacterium tuberculosis (strain ATCC 25618 / H37Rv)) (UniProt P9WIL5); experiment: Recombinant Mtb pantothenate synthetase (PanC) inhibitors, coupled enzyme, confirmatory (AID 375; call rule not given here;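 note: 0% = full reaction with vehicle and 100% = no enzyme background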); settings: coupled enzyme assay; at 10 µM, stronger effect = higher value
Chain of Pantothenate synthetase (Mycobacterium tuberculosis (strain ATCC 25618 / H37Rv)) (P9WIL5 whole entry, looked up): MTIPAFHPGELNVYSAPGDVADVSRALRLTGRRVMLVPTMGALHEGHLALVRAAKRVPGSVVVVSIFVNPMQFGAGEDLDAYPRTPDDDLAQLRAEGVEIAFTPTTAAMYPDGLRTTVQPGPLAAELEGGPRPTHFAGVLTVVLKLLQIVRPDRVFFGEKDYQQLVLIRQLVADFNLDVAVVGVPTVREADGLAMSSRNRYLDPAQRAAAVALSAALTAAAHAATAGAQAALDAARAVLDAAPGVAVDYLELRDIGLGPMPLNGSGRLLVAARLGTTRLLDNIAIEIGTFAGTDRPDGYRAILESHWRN

[2] = reducers of endogenous Her2 protein level, primary screen, SKBR3 breast tumor cells, AlphaScreen, ATP viability (AID 461;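 active = Her2 level under about 52% in both replicate screens, with viability over 70% of control, limit read from the data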;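 for Her2 level: lower value means less Her2 protein in the cells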;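 for viability: percent of carrier control wells set as 100% viability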); settings: 18-24 h, measured here: SKBR3 viability, ATP luminescence, at 10 µM
[3] = molecular target: Receptor tyrosine-protein kinase erbB-2 (Homo sapiens) (UniProt P04626); experiment: as above; settings: 18-24 h, at 10 µM, stronger effect = lower value
Chain of Receptor tyrosine-protein kinase erbB-2 (Homo sapiens) (P04626 whole entry, looked up): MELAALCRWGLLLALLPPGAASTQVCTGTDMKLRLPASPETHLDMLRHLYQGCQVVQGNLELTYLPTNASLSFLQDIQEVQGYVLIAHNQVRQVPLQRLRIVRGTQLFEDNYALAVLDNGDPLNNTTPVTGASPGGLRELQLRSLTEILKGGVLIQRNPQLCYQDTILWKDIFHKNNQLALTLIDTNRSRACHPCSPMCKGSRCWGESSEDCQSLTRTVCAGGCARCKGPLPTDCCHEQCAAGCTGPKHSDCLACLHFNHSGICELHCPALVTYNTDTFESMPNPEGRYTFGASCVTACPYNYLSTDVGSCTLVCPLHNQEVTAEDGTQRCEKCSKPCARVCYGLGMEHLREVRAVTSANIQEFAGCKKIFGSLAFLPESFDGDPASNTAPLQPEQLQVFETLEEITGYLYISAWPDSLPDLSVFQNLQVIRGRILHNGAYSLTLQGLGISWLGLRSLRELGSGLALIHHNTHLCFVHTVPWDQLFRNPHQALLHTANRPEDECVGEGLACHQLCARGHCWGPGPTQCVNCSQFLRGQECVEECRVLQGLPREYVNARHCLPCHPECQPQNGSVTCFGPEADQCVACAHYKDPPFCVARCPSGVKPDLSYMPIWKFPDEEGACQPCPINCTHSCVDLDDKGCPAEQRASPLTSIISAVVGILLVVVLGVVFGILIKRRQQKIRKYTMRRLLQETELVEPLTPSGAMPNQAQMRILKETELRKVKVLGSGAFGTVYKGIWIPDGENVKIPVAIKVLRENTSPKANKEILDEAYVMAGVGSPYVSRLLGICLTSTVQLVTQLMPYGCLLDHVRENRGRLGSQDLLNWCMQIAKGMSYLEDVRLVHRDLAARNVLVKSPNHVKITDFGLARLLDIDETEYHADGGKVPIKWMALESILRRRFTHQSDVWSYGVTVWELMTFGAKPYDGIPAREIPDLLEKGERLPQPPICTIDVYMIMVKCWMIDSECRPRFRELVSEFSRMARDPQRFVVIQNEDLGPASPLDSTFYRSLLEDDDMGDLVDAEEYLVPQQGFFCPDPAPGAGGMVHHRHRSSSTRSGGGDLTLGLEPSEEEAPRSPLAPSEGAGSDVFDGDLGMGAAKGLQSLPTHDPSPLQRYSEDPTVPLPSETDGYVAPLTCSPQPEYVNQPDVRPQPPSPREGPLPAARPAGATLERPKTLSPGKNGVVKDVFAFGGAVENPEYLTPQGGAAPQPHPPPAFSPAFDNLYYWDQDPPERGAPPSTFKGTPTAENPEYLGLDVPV

[4] = SK-BR-3 cell growth inhibitors, pilot screen, 24 h, human (AID 572;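 active = viability at or below 10% of carrier control in both of two separate runs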;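 note: compound exposure lasted between 18 and 24 h rather than exactly 24 h; 100% = carrier-treated control wells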); settings: SK-BR-3 viability, CellTiter-Glo luminescence, at 10 µM, stronger effect = lower value
[5] = HUVEC growth inhibition – cell-based, human, primary screen (AID 575;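 active = viability at or below 30% in both replicate assays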;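 note: 100% = median of untreated cell wells with 0.1% DMSO on each plate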); settings: HUVEC proliferation, CellTiter-Glo luminescence, 72 h; at 10 µM; stronger effect = lower value
[6] = reversal of MRP1-mediated doxorubicin resistance, pilot screen, H69AR cells, doxorubicin co-treatment (AID 601;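 active = viability loss from added drug above about 55%, and viability with drug at most 40%, in both replicates, limit read from the data, passing the limit was not always enough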); settings: CellTiter-Glo, 72 h, at 10 µM; for differential viability (reversal): stronger effect = higher value
[7] = 384-well plate pilot, post-Golgi transport modulator project, inhibition of yeast transport mutant growth (AID 636; in the data active = inhibition above about 31%); settings: absorbance 615 nm, about 18 h, stronger effect = higher value
[8] = growth suppression of yeast trafficking mutant, preliminary HTS, modulators of trafficking downstream of Golgi apparatus project, 1536-format plate, OD 615 nm (AID 637; in the data active = inhibition above about 30%); settings: yeast transport mutant growth, absorbance 615 nm, 18 h; stronger effect = higher value
[9] = OD615 S. cerevisiae growth inhibition, permissive medium, pilot counter-assay, permissive growth control for S. cerevisiae lifespan shortening project (AID 705;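 active = growth inhibition above 25% in both replicates, a cutoff set 3 SD above the mean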); settings: OD615, 24 h, at 10 µM, stronger effect = higher value
[10] = Restrictive medium S. cerevisiae growth inhibition, OD615, pilot screen of yeast lifespan reduction project, restrictive growth control (AID 706;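 active = growth inhibition above a set limit, 3 SD over mean compound inhibition, in both replicates, cut at about 43% in these data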;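 note: modified DeaD lifespan yeast strain shifted to restrictive glucose medium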); settings: OD615, 48 h, at 10 µM, stronger effect = higher value
[11] = viability gain of MRP-1-high H69AR cells under doxorubicin, pilot screen, MRP-1 activator project, CellTiter-Glo, duplicate (AID 807;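 active = viability increase at or above a cutoff of the median across tested compounds plus 3 SD, cut at about 8.5% in these data, passing the limit was not always enough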;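 note: compound pretreatment 18-22 h then 72 h combined with doxorubicin; 0% = doxorubicin alone and 100% = vehicle without doxorubicin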); settings: H69AR viability with doxorubicin, CellTiter-Glo luminescence; at 10 µM; stronger effect = higher value
[12] = growth suppression of beta-catenin knockout HCT116, pilot screen, human colon tumor cells (AID 823;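 active = cell viability at or below a set limit in both duplicate runs, the limit being the all-compound median minus 4 SD, cut at about 23% in these data, passing the limit was not always enough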;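 note: 0% = wells killed by 20 µM Hyamine and 100% = untreated DMSO cell wells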); settings: CellTiter-Glo, 60 h, at 10 µM, stronger effect = lower value
[13] = growth suppression of PTEN-deleted HCT116, pilot screen, cell-based, HCT116 clonal line, CellTiter-Glo (AID 824); settings: 60 h, at 10 µM, stronger effect = lower value;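 note: 0% = 20 µM Hyamine control and 100% = vehicle cell control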
[14] = inhibitors of the yeast RAM network, pilot screen, dse1pr::URA3 reporter, 5-FOA selection (AID 869;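 active = inhibition over a set limit, the all-compound mean plus 3 SD, in both replicate runs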;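 note: 0% = DMSO wells with no growth and 100% = 10 µM 1-NA-PP1 with full growth; RAM network block rescues cells from 5-FOA so hits raise OD615 growth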); settings: S. cerevisiae dse1pr::URA3 5-FOA growth, OD615, 2 d, at 10 µM, stronger effect = higher value
[15] = RAM signaling pathway blockade in yeast – S. cerevisiae, Pdr1DBD-CYC8 efflux-inhibited sensitized strain, primary screen (AID 1298;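 active = RAM network inhibition above 8.4% in each of two replicates, 3 SD over the compound average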;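 note: 0% = DMSO untreated cells without growth and 100% = 10 µM 1-NA-PP1 full growth; higher means more yeast growth rescued from 5-FOA killing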); settings: S. cerevisiae cbk1-as DSE1-URA3 strain, 5-FOA growth OD615, 2 d; at 50 µM; stronger effect = higher value
[16] = growth inhibitors of H69AR lung tumor, primary screen, human, duplicate replicates (AID 580;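 active = viability at or under a set limit in both replicates, limit being median viability minus 3 SD, cut at about 48% in these data, passing the limit was not always enough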;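 note: 100% = mean luminescence of untreated wells and 0% = no signal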); settings: H69AR lung tumor cells viability, ATP luminescence, 72 h; at 10 µM; stronger effect = lower value
[17] = H69AR cells + 2 uM doxorubicin, measured here: viability with 2 uM doxorubicin, stronger effect = lower value
[18] = H69AR cells, compound alone cytotoxicity

CCCCNC(=O)c1c(N)n(CCCOC)c2nc3ccccc3nc12
inactive: inhibition [1] 0% | Her2 level [3] 82% | viability [4] 89% | viability [5] 71.8% | differential viability (reversal) ([6]; H69AR cells + 2 uM doxorubicin) -25.4% | inhibition [7] 1.1% | inhibition [8] 5.24% | growth inhibition [9] 1.92% | growth inhibition [10] -1.88% | viability increase [11] -6.16% | viability [12] 68.5% | viability [13] 67.8% | inhibition [14] 0.37% | RAM network inhibition [15] -3.2%
89%: viability [2]
54%: viability [6, 18]
79.4%: viability [6, 17]

CCCCCCOc1ccc(CN2CCN(CCO)CC2)cc1
inactive: growth inhibition [9] -16.7% | growth inhibition [10] 2.46% | viability increase [11] -6.03% | viability [12] 60.7% | viability [13] 75.5% | inhibition [14] 2% | RAM network inhibition [15] -1.21%

C[C@H]1CCCC(=O)CCC/C=C/c2cc(O)cc(O)c2C(=O)O1
active: Her2 level [3] 16% | viability [16] 38.4%
inactive: inhibition [1] 0% | viability [4] 98.5% | differential viability (reversal) ([6]; H69AR cells + 2 uM doxorubicin) -57.4% | inhibition [7] -3.47% | inhibition [8] 1.15% | growth inhibition [9] -12.9% | growth inhibition [10] -14.8% | viability increase [11] -6.31% | viability [12] 65.3% | viability [13] 66.5% | inhibition [14] 2.21% | RAM network inhibition [15] 4.86%
98.5%: viability [2]
38.4%: viability [6, 18]
95.8%: viability [6, 17]

Cc1ccc(CC2C(=O)N(C)C(=O)N(C)C2=O)s1
106%: viability [2]
88.3%: viability [6, 17]
95.4%: viability [6, 18]
inactive: inhibition [1] 0% | Her2 level [3] 119% | viability [4] 106% | viability [5] 82.8% | viability [16] 95.4% | differential viability (reversal) ([6]; H69AR cells + 2 uM doxorubicin) 7.06% | inhibition [7] -3.77% | inhibition [8] -1.67% | growth inhibition [9] -2.9% | growth inhibition [10] 3.58% | viability increase [11] 0.21% | viability [12] 100% | viability [13] 99.6% | inhibition [14] -0.01% | RAM network inhibition [15] 4.4%

O=C(c1ccc2c(c1)OCO2)N1CCC2(CC1)OCCO2
inactive: growth inhibition [9] -5.96% | growth inhibition [10] -4.21% | viability increase [11] 1.06% | viability [12] 102% | viability [13] 97.1% | inhibition [14] 0.85% | RAM network inhibition [15] -1.11%

O=C(c1cccs1)C1CN2CCC1CC2 (stereo not given)
89.5%: viability [2]
inactive: inhibition [1] 0% | Her2 level [3] 122% | viability [4] 89.5% | viability [5] 94.3% | viability [16] 106% | differential viability (reversal) ([6]; H69AR cells + 2 uM doxorubicin) 13.5% | inhibition [7] 0.65% | inhibition [8] -4.33% | growth inhibition [9] -13.4% | growth inhibition [10] -12.2% | viability increase [11] -0.68% | viability [12] 97.3% | viability [13] 103% | inhibition [14] 0.375% | RAM network inhibition [15] 5.95%
92.8%: viability [6, 17]
106%: viability [6, 18]

CC(=O)Nc1ccc(OC(=O)c2ccccc2N)cc1
90.1%: viability [6, 17]
99.3%: viability [6, 18]
inactive: inhibition [1] 0% | Her2 level [3] 118% | viability [4] 100% | viability [5] 93.5% | viability [16] 99.3% | differential viability (reversal) ([6]; H69AR cells + 2 uM doxorubicin) 9.29% | inhibition [7] -0.13% | inhibition [8] -9.5% | growth inhibition [9] -7.19% | growth inhibition [10] -9.05% | viability increase [11] 1.42% | viability [12] 107% | viability [13] 102% | inhibition [14] 1.02% | RAM network inhibition [15] 0.27%
100%: viability [2]

Cc1cccc(-n2c(-c3ccco3)nc3ccccc3c2=O)n1
inactive: inhibition [1] 0% | Her2 level [3] 98.5% | viability [4] 105% | viability [5] 111% | viability [16] 87.9% | differential viability (reversal) ([6]; H69AR cells + 2 uM doxorubicin) -2.13% | inhibition [7] -0.54% | growth inhibition [9] -16.8% | growth inhibition [10] -15.7% | viability increase [11] 0.12% | viability [12] 108% | viability [13] 99.7% | inhibition [14] 0.505% | RAM network inhibition [15] 0.8%
87.9%: viability [6, 18]
90%: viability [6, 17]
105%: viability [2]
active: inhibition [8] 49.3%

O=C1OCCN1P(=O)(c1ccccc1)c1ccccc1
inactive: growth inhibition [9] -6.19% | growth inhibition [10] 2.02% | viability increase [11] -0.69% | viability [12] 98.4% | viability [13] 98% | inhibition [14] 0.445% | RAM network inhibition [15] -1.04%

CCOC(=O)C1SC2(C(F)(F)C(F)F)CC1(O)c1c(c(OC)c3occc3c1OC)O2 (stereo not given)
inactive: growth inhibition [9] -4.93% | growth inhibition [10] -26.4% | viability increase [11] -0.89% | viability [12] 98.4% | viability [13] 86.9% | inhibition [14] 1.6% | RAM network inhibition [15] 6.2%

c1ccc(C2NCc3ccccc3-n3cccc32)cc1 (stereo not given)
inactive: inhibition [1] 0% | Her2 level [3] 93.5% | viability [4] 86% | viability [5] 104% | viability [16] 84.2% | differential viability (reversal) ([6]; H69AR cells + 2 uM doxorubicin) 5.83% | inhibition [7] -4.53% | inhibition [8] 1.67% | growth inhibition [9] -19% | growth inhibition [10] -22.7% | viability increase [11] -3.44% | viability [12] 68.2% | viability [13] 78.5% | inhibition [14] 2.53% | RAM network inhibition [15] 2.46%
84.2%: viability [6, 18]
86%: viability [2]
78.4%: viability [6, 17]

COc1ccc(OC)c(N2C(=O)NC(=O)C(CCc3ccncc3)(CCc3ccncc3)C2=O)c1
91.7%: viability [6, 17]
82.8%: viability [6, 18]
105%: viability [2]
inactive: inhibition [1] 0% | Her2 level [3] 112% | viability [4] 105% | viability [5] 91% | viability [16] 82.8% | differential viability (reversal) ([6]; H69AR cells + 2 uM doxorubicin) -8.92% | inhibition [7] 0.79% | inhibition [8] 11.3% | growth inhibition [9] -15.9% | growth inhibition [10] -9.8% | viability increase [11] -1.85% | viability [12] 94.8% | viability [13] 94.2% | inhibition [14] 2.2% | RAM network inhibition [15] 0.12%
